# The list is not random: actives were taken first. Their share in the collection is about 2.3%.
# IkB signaling – IkB Signaling. ABC-DLBCL IkBa-CBG/CBR dual luciferase ratio, 4 h; response scale: scaled: untreated 0%, proteasome inhibitor 100%. Potency, µM (series often up to 57.1 µM), inactives show top-dose IkBa stabilization activation. 110,000 tested, 0.04% active; active = well fitted curve in the direction sought with a large enough effect in the signal ratio, not every such curve was filed as active; inconclusive = small, poorly fitted or top-dose-only effect, or a change in a side signal; the % refers to the signal ratio;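 note: the direction sought is a rising ratio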
#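 Curves were fitted separately to fusion (green), unfused (red) and ratio luminescence, then classed by r2, magnitude and activity. Cells: OCI-Ly3, 4 h compound plus doxycycline at 37C; 10 uM MG-132 defined full response.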
# p53ts 39C tox – qHTS Screen for Compounds that Selectively Target Cancer Cells with p53 Mutations: Cytotoxicity of p53ts Cells at the Nonpermissive Temperature. H1299-p53A138V viability at 39C, ATP luminescence, 24 h. 130,000 tested, 1.5% active. Potency, µM (series often up to 46.1 µM), for the others: top-dose activity change, negative = cell killing, hits mostly cytotoxic; note: % is set by controls: 0 for no effect and ±100 for the full control effect; nearly all actives have a fitted effect of over 55% in size
# p53ts 32C tox – qHTS Screen for Compounds that Selectively Target Cancer Cells with p53 Mutations: Cytotoxicity of p53ts Cells at the Permissive Temperature | H1299-p53A138V at 32C, ATP luminescence viability, 24 h | Potency, µM (top dose mostly 46.1 µM), for the others: at the top dose activity change, negative = cytotoxicity, actives largely listed as cytotoxic | 130,000 tested, 0.93% active | AID 924, 2007;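 note: 0% = DMSO and -100% = full killing by reference compound; nearly all actives have a fitted effect of over 55% in size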
#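 ATP-content luminescence (ATPlite) read-out after 24 h compound exposure at 32C in H1299-p53A138V cells (600/well). Tested up to 46 uM. Normalized to DMSO (0%) and 100 uM tamoxifen (100% killing); Hill-fit AC50.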
# Peg3 imprint – qHTS Assay for Compounds that Induce Erasure of Genomic Imprints; mouse ES Peg3-LacZ reporter, beta-gal luminescence, 40 h; 110,000 tested, 0.02% active; AID 1948, 2009; Potency, µM (top dose mostly 60.7 µM), without a hit: at the highest dose activity change, positive = activation, actives largely listed as activators
#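 Each well holds 300 Peg3LacZ-Neo (maternal) female ES cells incubated 40 h at 37C, 5% CO2. LacZ is measured by BetaGlo luminescence, with AC50 and maximum efficacy derived from dose-response curves.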
# ERK AVP block – qHTS Assay for Inhibitors of the ERK Signaling Pathway using a Homogeneous Screening Assay; HEK293-V1b, vasopressin-stimulated pERK AlphaScreen; Potency, µM (titrated, usually from 57.5 µM), without a hit: at the top dose activity, negative = inhibition, most hits filed as inhibitors; 72,000 tested, 0.99% active; note: % is set by controls: 0 for no effect and ±100 for the full control effect; nearly all actives have a fitted effect of over 55% in size
#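 Phosphorylated ERK1/2 detected via AlphaScreen bead proximity in lysates of V1b-expressing HEK293 cells given 25 nM vasopressin for 5 min after 30 min compound exposure (37 °C). AC50 from Hill equation; basal DMSO 0%, vasopressin 100%.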
# The depositor's hits bear a star; ? = inconclusive; · = not tested or not shown; ! = not active in a repeat; [ ] = another dose, or the depositor's remark. Unless noted, calls come from the whole dose curve; as a rule, active = well fitted curve in the direction sought with a large enough effect; inconclusive = small, poorly fitted or top-dose-only effect, or another doubt; inactive = no such curve, though single readings can be large; an effect the other way counts as inactive or inconclusive. Potency is the fitted concentration of half-maximal effect.
SMILES,IkB signaling,p53ts 39C tox,p53ts 32C tox,Peg3 imprint,ERK AVP block
CC(C)CCNC(=O)C1CCN(c2nc3ccccc3o2)CC1,2%,-7%,-6%,-10%,16%
CC(=O)c1ccc(NC(=O)C2CCN(S(=O)(=O)c3cccc4cccnc34)CC2)cc1,14%,2%,-5%,8%,-26%
COc1ccc(NS(=O)(=O)c2ccc3[nH]c4c(c3c2)CCCC4)cc1Cl,·,·,6%,·,·
O=C(c1cc(-n2cnnc2)ccc1Cl)N1CCN(c2nc(-c3ccccc3)cs2)CC1,?,8%,-4%,-11%,25µM*
Cc1ccc(C(=O)Nc2sc3c(c2C(=O)O)CCCCC3)o1,?,6.3µM*,7.9µM*,-93%,-25%
COc1cccc(NC(=O)c2ccc(CN3CCOCC3)cc2)c1,?,10µM*,13µM*,-75%,14%
CCCCN(C)CCCNC(=O)Cn1ncc2c3ccccc3n(Cc3cc(C)ccc3C)c2c1=O,0%,2.5µM*,-6%,27%[10.9 µM],·
CC(C)c1ccc(C(=O)CC2(O)C(=O)N(CCc3ccccc3)c3ccc(Cl)cc32)cc1 (stereo not drawn),?,16µM*,?,-8%[10.9 µM],·
O=C(CSc1ncccc1-c1nc2ccccc2[nH]1)NCc1ccco1,?,-15%,-11%,-45%,-2%
COc1cccc(-c2nnc(Nc3nc4c(F)cccc4s3)o2)c1,?,13µM*,?,-44%,5%
O=C(c1ccc2c(c1)OCO2)N1CCN(c2ccccc2)CC1,?,6%,5%,5%,-5%
COc1cccc(-c2nnc(-c3ccc(C(F)(F)F)cc3)o2)c1,·,-7%,-3%,·,·
Brc1ccccc1-c1nnc(COc2ncnc3c2cnn3-c2ccccc2)o1,?,-18%,-9%,-19%,32µM*
C[C@@H]1C[C@@H]2[C@H]3CCC4=CC(=O)C=C[C@]4(C)[C@]3(Cl)[C@@H](O)C[C@@]2(C)[C@@]1(O)C(=O)CO,?,-7%,-4%,·,-3%
[N-]=[N+]=Nc1ccc(C(=O)CSC[C@@H](NC(=O)CC[C@@H](N)C(=O)O)C(=O)NCC(=O)O)cc1,-3%,11%,16%,·,12%
Clc1ccc(-c2nc(-c3ccccn3)no2)cc1Cl,?,7.9µM*,5µM*,-65%,?
COc1cccc(N2CCN(C(=O)CCCn3c(=O)[nH]c4ccc(Br)cc4c3=O)CC2)c1,?,-17%,13µM*,-14%[10.9 µM],·
N#Cc1cn(-c2ccccc2)nc1-c1ccccc1,-1%,-11%,-1%,-15%,3%
C#CCCCO/N=C1/C[C@@H](O)[C@@H](O)[C@@H]2[C@@H]3C(=O)N(C4CCCCC4)C(=O)[C@H]3CC[C@H]12,·,9%[9.22 µM],2%[9.22 µM],·,6%[11.5 µM]
Clc1ccc2c(c1)C1OCCC1C(c1ccco1)N2 (stereo not drawn),?,10µM*,7.9µM*,·,-22%
COC(=O)Cn1c(CN2CCc3ccccc3C2)nc2c1c(=O)n(C)c(=O)n2C,2%,?,5µM*,-39%,·
COc1ccc(OC)c(NC(=O)Nc2cccc(OCc3cc(=O)n4cc(C)ccc4n3)c2)c1,?,6.3µM*,6.3µM*,7%[10.9 µM],·
COc1ccc(-c2nc(C#N)c(NCCc3ccccc3)o2)cc1OC,?,-26%,-17%,-58%,16µM*
COc1cc(C(=O)Oc2c(Sc3ccc(C)cc3)c(C)nn2-c2ccccc2)cc(OC)c1OC,?,-6%,5%,-5%[10.9 µM],·
Cc1ccc(C(Nc2ccccn2)c2ccc3cccnc3c2O)cc1 (stereo not drawn),?,?,?,-17%[10.9 µM],·
SMILES,IkB signaling,p53ts 39C tox,p53ts 32C tox,Peg3 imprint,ERK AVP block
Cc1ccc2nc(-c3ccc(N4CCOCC4)cc3)c(Nc3ccccc3C)n2c1,?,?,13µM*,-12%[10.9 µM],·
COc1ccc(-n2nc(C(=O)NCC(=O)N3CCN(c4ccccn4)CC3)c3ccccc3c2=O)cc1,0%,13µM*,13µM*,-9%,15%
COc1ccccc1C1Nc2c(sc3nc(C)cc(C)c23)C(=O)N1c1ccccc1 (stereo not drawn),?,13µM*,?,-7%[10.9 µM],·
CC(C)(C)[C@@]1(O)CCN2C[C@@H]3c4ccccc4CCc4cccc(c43)[C@@H]2C1,4%,?,-3%,·,13%
COc1ccc(-c2cc(C(=O)Nc3c(C)nn(Cc4ccc(Cl)cc4)c3C)no2)cc1,0%,-20%,-14%,-13%,10%
O=C(Oc1ccccc1Cl)c1cc(-c2ccc3c(c2)OCCO3)on1,1%,?,?,-21%[10.9 µM],·
Cc1ccc(NC(=O)c2ccccc2O)cc1,?,10µM*,14µM*,-65%,-8%
CN(CC(=O)O)Cc1c[nH]c2ccccc12,0%[11.4 µM],-2%[9.22 µM],1%[9.22 µM],-13%[10.9 µM],9%[11.5 µM]
CCN(CC)CCn1c(=N)n(CC(O)COc2ccccc2C)c2ccccc21 (stereo not drawn),?,16µM*,?,-8%[10.9 µM],·
Cc1cccc(CS(=O)(=O)c2ncc(Cl)c(C(=O)Nc3nc4ccc(F)cc4s3)n2)c1,?,10µM*,16µM*,-36%[10.9 µM],·
O=C(Nc1ccc(S(=O)(=O)N2CCCCC2)cc1)c1ccc(CN2CCOCC2)cc1,·,-2%,-4%,·,·
CN(Cc1cc(C(C)(C)C)cc(Br)c1O)Cc1cc(C(C)(C)C)cc(Br)c1O,-1%[11.4 µM],-29%[9.22 µM],-7%[9.22 µM],-20%[10.9 µM],4%[11.5 µM]
COc1ccc(C(=O)Nc2nc3ccc(S(C)(=O)=O)cc3s2)cc1,·,-15%,2%,·,·
COCCNc1cc(N2CCN(C3CCCCC3)CC2)c2noc3c2c1C(=O)c1ccccc1-3,?,1%,5%,-6%[10.9 µM],·
COc1cccc2oc(SC)cc(=O)c12,·,·,·,-95%[97.3 µM],·
O=Nc1ccc(Nc2ccccc2)cc1,?,16%,-2%[1.84 µM],-22%,-18%
O=C(CC1(O)C(=O)N(CCc2ccccc2)c2ccc(Br)cc21)c1ccccc1O (stereo not drawn),?,20µM*,0%,-6%[10.9 µM],·
Cn1c(-c2ccc3c(c2)OCO3)cnc1N,0%,-15%,-13%,-18%,18%
Cc1ccc(C(=O)Nc2ccc3c(c2)CCC3)o1,·,?,13µM*,·,·
CC(=O)Nc1cc(OC(C)=O)c2nonc2c1OC(C)=O,?,7.9µM*,3.2µM*,-80%,?
CC1CCc2nc(NC(=O)c3ccco3)sc2C1 (stereo not drawn),?,2.5µM*,2.5µM*,-83%,-20%
COc1cccc(OC)c1OCCNC[C@@H]1CSc2ccccc2O1,1%,?,-12%,·,-3%
